In the library only some 1.3% were active in any assay of this set; here they are far more common.
MazEF act: MazEF (E. coli) toxin RNase activation; activation, % at 20 µM; FAM/BHQ RNA-DNA oligo cleavage fluorescence, 5 h; P0AE70; AID 504720; actives 0.32% (n = 350,000); in the data active = activation above about 50%
Target sequence (P0AE70 whole entry, looked up): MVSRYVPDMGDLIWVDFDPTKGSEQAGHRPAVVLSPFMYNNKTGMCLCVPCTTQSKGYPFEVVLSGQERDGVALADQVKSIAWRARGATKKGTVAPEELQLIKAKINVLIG
CCHF vOTU inh: blocks the CCHF virus ovarian tumor domain protease | inhibition, % at 11.5 µM | actives 0.55% (n = 370,000) | CCHFV vOTU protease, Pep-AMC fluorescence | AID 651958; in the data active = inhibition above about 30%
Mtb betalactam: beta-lactam sensitization of Mtb H37Rv; actives 0.27% (n = 330,000); AID 434955; inhibition, % at 25 µM; M. tuberculosis H37Rv growth with meropenem, percent inhibition; call rule not given here;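 also: growth measured after seven days incubation then overnight dye step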
Sa ugtP lethal: kills S. aureus RN4220 lacking UgtP | growth inhibition, % (no concentration beside the values) | actives 0.54% (n = 330,000) | S. aureus RN4220 ugtP deletion, OD600 growth, 16 h; in the data active = growth inhibition above about 68%
RN4220 kill: S. aureus RN4220 growth inhibition | actives 0.33% (n = 330,000) | inhibition, % (no concentration beside the values) | OD600, 16 h | AID 1259311; in the data active = inhibition above about 85%
SARS 3CLpro inh-1: SARS-CoV 3CLpro protease inhibition. recombinant SARS-CoV 3CLpro, quenched FRET peptide cleavage. actives 0.14% (n = 290,000). AID 1706. P0C6X7. inhibition, % at 6 µM; in the data active = inhibition above about 12%
SARS 3CLpro inh-2: SARS 3CLpro inhibition, confirmation assay | shares compounds with SARS 3CLpro inh-1 | QFRET protease activity assay | inhibition, % at 6 µM | actives 36% (n = 380) | AID 1879; in the data active = inhibition above about 13%
Numbers stand for hits; . = inactive; ? = inconclusive; / = not tested or not shown.

SMILES	MazEF act	CCHF vOTU inh	Mtb betalactam	Sa ugtP lethal	RN4220 kill	SARS 3CLpro inh-1	SARS 3CLpro inh-2
Cc1ccc(C2=NN(C(=O)CCl)C(c3cccs3)C2)o1 (configuration not stated)	.	.	.	.	.	14	59
Cn1ncc(Cl)c1C(=O)Nc1cccc(Cl)c1	.	.	.	.	.	.	/
CC(C)(C)OC(=O)NCCC(=O)Oc1ccc2ccc(=O)oc2c1	.	/	.	/	/	29	59
CC(C)C[C@H](NC(=O)c1nc[nH]c1C(=O)NCc1ccc(CNC(=O)OC(C)(C)C)cc1)C(=O)OC(C)(C)C	.	.	.	/	/	14	13
O=C(Oc1ccc2ccc(=O)oc2c1)c1cccs1	.	.	.	.	.	20	35
O=C(NC(=Cc1ccc(Br)cc1)C(=O)N1CCOCC1)c1cccs1	/	/	/	.	.	/	/
CC(=O)Nc1sc(NN=Cc2ccco2)nc1-c1cccs1	/	/	/	.	.	/	/
Cc1ccc(C=NNC(=O)Cc2ccc(Cl)cc2)c(O)c1	/	/	/	.	.	/	/
O=C(NN=Cc1sc(N2CCCCC2)nc1-c1cccs1)c1cccnc1	/	/	/	.	.	/	/
Cc1ccc(C(=O)CC(=O)c2ccc(C(C)(C)C)cc2)cc1	.	.	.	.	.	.	/
Cn1nc(-c2ccc(Cl)cc2)nc2c(=O)n(C)c(=O)nc1-2	/	/	?	100	100	18	48
CSc1ccccc1OCc1cc(C(=O)N(C)Cc2cnccn2)no1	.	.	.	.	.	14	.
Oc1ccc(Cl)cc1Cc1ccccc1	.	.	/	.	.	/	/
COc1cc(C2CC(c3cccs3)=NN2C(=O)CCl)ccc1OC(F)F (configuration not stated)	.	.	.	/	/	56	74
Cc1ccc(-n2c(Cc3cccn3C)nnc2SCC(=O)Nc2ccc3c(c2)OCO3)cc1	.	.	.	.	.	14	.
CC(C)c1ccc(S(=O)(=O)Nc2ccc(SC(F)F)cc2)cc1	.	.	.	.	.	13	.
O=C(N/N=C\c1c(O)ccc2ccccc12)c1cncc(Br)c1	.	.	.	/	/	29	26
COc1ccc(C(=O)NN=c2oc3ccccc3cc2C(N)=O)cc1	/	/	/	.	.	/	/
COCCn1c(C(=O)N2CCCC2)cc2c1CC1CN(C(=O)c3ccccc3)[C@@](Cc3ccc(F)cc3)(C(=O)OC)C21 (some centres not stated)	/	/	/	.	.	/	/
Cc1ccc(S(=O)(=O)NC2=C(N3CCN(Cc4ccccc4)CC3)C(=O)c3ccccc3C2=O)cc1	.	.	.	.	.	.	/
O=C(CN1CCSCC1)N1CCc2[nH]c3ccc(Br)cc3c2C1	/	/	/	/	/	22	75
COc1ccc(-c2cc(N)n(S(=O)(=O)c3c(F)c(F)c(F)c(F)c3F)n2)cc1OC	.	.	.	95	98	14	.
Oc1ccc(Cl)cc1Cc1cc(Cl)ccc1O	.	.	.	86	94	13	.
Cc1ccc(OCC(=O)NN=Cc2cn(C)c3ccccc23)cc1	/	/	/	.	.	/	/
CC(C)c1ccc(N(C(=O)c2csnn2)C(C(=O)NC2CCCC2)c2cccnc2)cc1 (configuration not stated)	.	.	.	.	.	15	20
SMILES	MazEF act	CCHF vOTU inh	Mtb betalactam	Sa ugtP lethal	RN4220 kill	SARS 3CLpro inh-1	SARS 3CLpro inh-2
COc1ccc(N(C(=O)Cn2nnc3ccccc32)C2(C(=O)NC3CCCC3)CCCCC2)cc1	.	.	.	.	.	30	43
COc1cc(C(=O)Nc2ccc(N3CCN(C(=O)c4ccc(C)cc4)CC3)cc2)cc(OC)c1OC	.	.	.	.	.	14	.
COc1cc(C=NN(c2ccccc2)c2ccccc2)ccc1O	/	/	/	.	.	/	/
COc1cc([N+](=O)[O-])cc(C=NNC(=O)Cn2nc(C)cc2C)c1O	/	/	/	.	.	/	/
COc1ccc(Cl)cc1NC(=S)NC(=O)c1ccc2c(c1)OCO2	.	.	.	.	.	.	/
O=C(COC(=O)CSc1ccc([N+](=O)[O-])cc1)NC1CCCCCCC1	.	.	.	.	.	/	/
COc1ccc(C=NOCC(=O)N2CC3(C)CC2CC(C)(C)C3)cc1 (configuration not stated)	/	/	/	.	.	/	/
O=C(/C=C/c1ccc(Cl)c([N+](=O)[O-])c1)NCc1cccnc1	.	.	.	/	/	18	18
O=C(N/C(=C/c1ccc(Br)cc1)C(=O)N1CCOCC1)c1ccco1	.	.	.	.	.	.	/
COc1ccc(S(=O)(=O)Nc2ccc(F)cc2)cc1N(C)S(=O)(=O)c1ccc(Cl)cc1	.	.	.	.	.	17	.
CC(=O)n1cc(N(C(=O)CCl)c2ccc(Cl)cc2)c2ccccc21	.	/	.	95	.	13	35
COc1ccc(/C=N/NC(=O)Cn2nnc3ccccc32)cc1OC	.	.	.	/	/	12	16
CCc1cccc(CC)c1N(COC)C(=O)Cn1nnc2ccccc21	.	.	.	.	.	12	13
CC(C)Oc1cc(NC(=O)CSCC(=O)Nc2cccc(C(F)(F)F)c2)c(Cl)cc1Cl	.	.	.	.	.	17	.
COc1c(Cl)cc(C(=O)NN)cc1Cl	.	.	.	.	.	16	17
Cc1onc(-c2ccccc2)c1C(=O)NN=Cc1c[nH]c2ccccc12	/	/	/	.	.	/	/
O=C(Oc1ccc2cccc(OC(=O)N3CCOCC3)c2c1)N1CCOCC1	.	.	.	.	.	13	.
O=C(CSc1ncnc2scc(-c3ccccc3)c12)Nc1ccc(C(=O)O)cc1	.	.	.	.	.	13	.
CNCC1Oc2c(NC(=O)C3CC3)cccc2C(=O)N(C(C)CO)CC1C (configuration not stated)	/	/	/	.	.	/	/
COc1ccccc1Nc1nnc(C)c(=O)[nH]1	.	.	.	.	.	.	/
COC(=O)C1CCN(C2=C(NS(=O)(=O)c3ccc(Cl)cc3)C(=O)c3ccccc3C2=O)CC1	.	.	.	.	.	.	/
O=C1CC(N2CCN(C/C=C/c3ccccc3)CC2)C(=O)N1Cc1cccs1 (configuration not stated)	.	.	.	.	.	16	.
O=C(Cn1nnc2ccccc21)c1ccc(Br)cc1	.	.	.	.	.	57	55
CCOC(=O)C(=NO)C(C)=NNC(=O)C(=O)Nc1ccc(Cl)cc1	/	/	/	.	.	/	/
CN(C)NC(=S)Nc1ccc2nc(-c3ccccn3)c(-c3ccccn3)nc2c1	.	.	.	.	.	.	/
COc1ccccc1C(=O)ON=C(c1ccncc1)c1ccc([N+](=O)[O-])cc1	/	/	/	.	.	/	/
O=C(CNC(=O)c1cccc(F)c1)NN=Cc1cc(Br)ccc1OCc1ccccc1	/	/	/	.	.	/	/
O=C(Cn1nnc(-c2ccccc2NC(=O)c2ccccc2F)n1)NCc1ccco1	.	.	.	.	.	12	.
